Structures are written as SMILES. Values joined by “and” are separate entries in the source; they are usually repeats but may differ in a detail not shown here. Equal entries are not always repeated. Inconclusive results are not listed. The source holds several records for some structures; these can differ, active in one and inactive in another. Active and inactive are the calls of the source. Unless noted, the call rests on the fitted dose curve.

Assay [1] can be described thus: Nuclear factor erythroid 2-related factor 2/antioxidant responsive element (Nrf2/ARE) small molecule agonists: qHTS cell viability counter screen in human keratinocytes (AID 1919968; active means well fitted curve in the direction sought with a large enough effect in the repeat runs; an effect the other way counts as inactive or inconclusive; further: nearly all actives have a fitted effect of over 55% in size; further: potency means the concentration at half of the fitted maximal effect). A digest of the protocol: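 KeratinoSens HaCaT cells, 1,500/well, preincubated 5 h, then exposed to compounds in DMSO for 23 h at 37 C/5% CO2. Viability read as CellTiter-Fluor fluorescence after 1 h, in the same wells as the ARE-luciferase read.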
On the technique in general: Quantitative high-throughput screening tests each substance at several concentrations.

Assay [2] is described as follows: Nuclear factor erythroid 2-related factor 2/antioxidant responsive element (Nrf2/ARE) small molecule agonists: luciferase reporter gene qHTS assay in human keratinocytes (AID 1919969; further: nearly all actives have a fitted effect of over 35% in size; further: potency means the concentration at half of the fitted maximal effect). (In general: A reporter such as luciferase makes a cellular process visible.)
The target of assay [3] is Gonadotropin-releasing hormone receptor (Homo sapiens) (UniProt P30968). The assay is described as follows: Human gonadotropin-releasing hormone receptor (GnRHR) small molecule agonists, calcium flux assay in GnRHR-HEK293 cells (AID 1920063). Further: nearly all actives have a fitted effect of over 35% in size. In short, it runs like this: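 HEK293 cells stably expressing human GnRHR were dye-loaded for 1 h at 37 C. Compound was added in agonist mode and fluorescence (Ex/Em 480/540) recorded kinetically for 3 min. Fifteen concentrations, triplicates.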
Sequence of Gonadotropin-releasing hormone receptor (Homo sapiens) (P30968 whole entry, looked up): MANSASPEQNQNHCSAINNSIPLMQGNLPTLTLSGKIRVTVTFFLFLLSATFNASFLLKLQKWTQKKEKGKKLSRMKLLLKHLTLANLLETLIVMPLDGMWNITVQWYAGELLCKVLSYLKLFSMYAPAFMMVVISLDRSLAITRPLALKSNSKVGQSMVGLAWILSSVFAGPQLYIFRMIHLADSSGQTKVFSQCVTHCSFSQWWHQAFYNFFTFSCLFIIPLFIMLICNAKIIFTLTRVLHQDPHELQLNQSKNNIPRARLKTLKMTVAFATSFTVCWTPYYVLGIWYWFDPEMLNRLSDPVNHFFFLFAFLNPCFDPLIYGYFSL
Background: Calcium flux is commonly read through the fluorescence of an indicator in the cells.

For assay [4], the target named is KiSS-1 receptor (Homo sapiens) (UniProt Q969F8). The assay is described as follows: Human kisspeptin (KISS1R) small molecule agonists, calcium flux assay in KISS1R-HEK293 cells (AID 1920064; active means well fitted curve in the direction sought with a large enough effect in the repeat runs; an effect the other way counts as inactive or inconclusive). In short, it runs like this:
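HEK293 cells stably expressing human KISS1R were loaded with calcium dye for 1 h at 37 C, then given compound; fluorescence (Ex/Em 480/540) was read kinetically for 3 min. Fifteen concentrations, triplicate.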

Assay [5] can be described thus: G protein-coupled receptor (GPCR) small molecule agonists, calcium flux assay: HEK293 wild type cell line counter screen (AID 1920065). A digest of the protocol:
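Wild-type HEK293 cells plated 18 h, loaded with calcium dye 1 h at 37 C, then compounds added in agonist mode (ATP as positive control). Kinetic fluorescence Ex/Em 480/540 recorded 3 min at 1 sec intervals; 15 concentrations, triplicate.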

A short description of assay [6]: p53 small molecule agonists, cell-based qHTS assay with human liver microsomes (AID 1963577). A digest of the protocol: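 p53RE-bla reporter cells were pre-incubated 5 h at 37 C, then treated with compounds plus human liver microsomes (0.5 mg/mL final) and NADPH (0.5 mg/mL final) for 16 h at 37 C. Beta-lactamase activity was read by LiveBLAzer fluorescence after 2 h at room temperature.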

A short description of assay [7]: p53 small molecule agonists, cell-based qHTS assay with human liver microsomes: qHTS cell viability counter screen (AID 1963579). Further: nearly all actives have a fitted effect of over 45% in size. Further: potency means the concentration at half of the fitted maximal effect. A digest of the protocol: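 p53RE-bla cells (4,000/well) were pre-incubated 5 h at 37 C, then given compounds in DMSO plus human liver microsomes (0.5 mg/mL final) and NADPH (0.5 mg/mL final) for 16 h at 37 C. Viability was read by CellTiter-Glo luminescence.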

Assay [8] is described as follows: p53 small molecule agonists, cell-based qHTS assay with rat liver microsomes: qHTS cell viability counter screen (AID 1963580). Further: nearly all actives have a fitted effect of over 45% in size. Further: potency means the concentration at half of the fitted maximal effect. In short, it runs like this: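 p53RE-bla HCT-116 cells were exposed 16 h at 37 C to compounds with rat liver microsomes (0.5 mg/mL) and NADPH (0.5 mg/mL). Viability was measured in the same wells as ATP content by CellTiter-Glo luminescence.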

The nature of assay [9]: p53 small molecule agonists, cell-based qHTS assay: qHTS cell viability counter screen (AID 1963581). Further: nearly all actives have a fitted effect of over 45% in size. In short, it runs like this: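 p53RE-bla HCT-116 cells, compounds added 5 h after plating and incubated 16 h at 37 C. Cytotoxicity measured in the same wells as intracellular ATP by CellTiter-Glo luminescence after 30 min at room temperature.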
The nature of assay [10]: p53 small molecule agonists, cell-based qHTS assay (AID 1963582; active means well fitted activation curve with a large enough effect in the signal ratio in the repeat runs, not every such curve was filed as active; the % refers to the signal ratio). In short, it runs like this:
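p53RE-bla reporter cells, compounds added in DMSO after 5 h plating, incubated 16 h at 37 C. Beta-lactamase read via 2 h room-temperature LiveBLAzer B/G FRET substrate, fluorescence intensity.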

Assay [11] has as its target 5-hydroxytryptamine receptor 2A (Homo sapiens) (UniProt P28223). The assay is described as follows: 5-hydroxytryptamine receptor 2A (HTR2A) small molecule antagonists, cell-based qHTS assay (AID 1963586). Further: nearly all actives have a fitted effect of over 45% in size. Further: potency means the concentration at half of the fitted maximal effect. A digest of the protocol: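 Antagonist-mode intracellular calcium assay: DOI (4 nM) added after 5 min compound pre-incubation at room temperature to dye-loaded HTR2A-CHO cells. Fluorescence followed for 3 min, sampled every second.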

Assay [12] has the same target. Briefly: 5-hydroxytryptamine receptor 2A (HTR2A) small molecule agonists, cell-based qHTS assay (AID 1963587). Further: nearly all actives have a fitted effect of over 30% in size. In short, it runs like this:
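CHO cells stably expressing human HTR2A, plated 18 h, loaded with calcium dye 1 h at 37 C. Agonist mode: compounds added and intracellular calcium fluorescence recorded kinetically for 2 min at 1 sec intervals.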

In assay [13] the target is Muscarinic acetylcholine receptor M1 (Homo sapiens) (UniProt P11229). The assay is described as follows: Cholinergic receptor muscarinic 1 (CHRM1) small molecule antagonists, cell-based qHTS assay (AID 1963588). Further: nearly all actives have a fitted effect of over 40% in size. A digest of the protocol: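 CHRM1-CHO calcium-flux assay, antagonist mode. Cells were seeded 18 h, dye-loaded 1 h at 37 C and given compound for 5 min at RT, then acetylcholine was added at 50nM. FDSS fluorescence was read 3 min; 15 concentrations, three runs.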
Sequence of Muscarinic acetylcholine receptor M1 (Homo sapiens) (P11229 whole entry, looked up): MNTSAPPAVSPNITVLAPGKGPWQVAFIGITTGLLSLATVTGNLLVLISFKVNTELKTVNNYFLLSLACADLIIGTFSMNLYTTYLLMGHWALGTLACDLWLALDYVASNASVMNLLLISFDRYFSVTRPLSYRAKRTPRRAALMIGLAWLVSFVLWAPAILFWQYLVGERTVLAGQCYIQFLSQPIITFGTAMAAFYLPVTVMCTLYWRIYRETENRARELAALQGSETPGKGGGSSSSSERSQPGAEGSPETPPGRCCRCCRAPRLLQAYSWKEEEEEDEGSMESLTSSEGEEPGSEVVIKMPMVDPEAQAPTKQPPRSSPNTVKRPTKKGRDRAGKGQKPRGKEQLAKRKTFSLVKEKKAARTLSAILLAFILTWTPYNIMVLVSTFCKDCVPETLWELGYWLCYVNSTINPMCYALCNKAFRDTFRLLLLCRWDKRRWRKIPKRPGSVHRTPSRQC

For assay [14] the target is unchanged. Briefly: Cholinergic receptor muscarinic 1 (CHRM1) small molecule agonists, cell-based qHTS assay (AID 1963589). Further: nearly all actives have a fitted effect of over 35% in size. In short, it runs like this: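 CHO cells stably expressing human CHRM1 were loaded with calcium dye for 1 h at 37 C, then compound was added in agonist mode. Intracellular calcium fluorescence was followed kinetically at 1 s intervals. Fifteen concentrations were tested in three independent runs.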

Assay [15] in a line: cAMP Responsive Elements (CRE) small molecule agonists, cell-based qHTS assay (AID 1963590). A digest of the protocol:
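CRE-bla HEK 293T cells, 2,000/well in DMEM with 10% dialyzed FBS and 25 mM HEPES, pre-incubated 18 h at 37 C, then exposed to compound 3 h at 37 C. Beta-lactamase reporter read with LiveBLAzer B/G FRET substrate after 2 h at room temperature.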

Assay [16] concerns the target Beta-2 adrenergic receptor (Homo sapiens) (UniProt P07550). Briefly: Adrenergic beta2 receptor (ADRB2) small molecule antagonists, cell-based qHTS assay (AID 1963592). Further: nearly all actives have a fitted effect of over 50% in size. Further: potency means the concentration at half of the fitted maximal effect. In short, it runs like this: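 Cells (CHO, stable ADRB2 overexpression) incubated 18-20hr at 37C; compounds added from DMSO; agonist mix (1nM isoproterenol, 100uM IBMX, 25uM Ro-20-1724) added; 0.5hr RT; d2-cAMP and anti-cAMP-cryptate added; 1hr RT; 665/615 nm read.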

Assay [17] has as its target D(2) dopamine receptor (Homo sapiens) (UniProt P14416). Briefly: Dopamine D2 receptor (DRD2) small molecule agonists, cell-based qHTS assay (AID 1963594). Further: nearly all actives have a fitted effect of over 35% in size. A digest of the protocol:
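HEK293 cells stably expressing human DRD2, pre-treated with PDE inhibitor Ro20-1724 (0.1 mM final) and compound 10 min at room temperature, then stimulated with NKH477 (200nM […]) for 30 min. cAMP read by HTRF (665/620 nm).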

Assay [18] shares this target. The assay is described as follows: Dopamine D2 receptor (DRD2) small molecule antagonists, cell-based qHTS assay (AID 1963595; active means well fitted inhibition curve with a large enough effect in the signal ratio in the repeat runs, with a control signal flat; the % refers to the signal ratio). A digest of the protocol: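 HEK293 cells stably expressing DRD2, preincubated with 0.1 mM Ro20-1724 and compounds 10 min, were stimulated with 200 nM NKH477 plus 12 nM quinpirole for 30 min at room temperature; cAMP measured by HTRF (665/620 nm).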

Assay [19] is described as follows: cAMP Responsive Elements (CRE) small molecule antagonists, cell-based qHTS assay (AID 1963591; active means well fitted inhibition curve with a large enough effect in the signal ratio in the repeat runs, not every such curve was filed as active; the % refers to the signal ratio). A digest of the protocol:
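CRE-bla HEK293T cells plated 18 h, then given compound plus NKH477 at 0.25 uM final for 3 h at 37C. Beta-lactamase reporter read with LiveBLAzer B/G FRET substrate after 2 h at room temperature.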

In assay [20] the target is Beta-2 adrenergic receptor (Homo sapiens) (UniProt P07550). Briefly: Adrenergic beta2 receptor (ADRB2) small molecule agonists, cell-based qHTS assay (AID 1963593).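 Further: CHO cells stably overexpressing human ADRB2.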 A digest of the protocol: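 CHO cells stably over-expressing ADRB2 were plated overnight at 37C, then dosed with compounds plus a stimulation mix containing 100uM IBMX and 25uM Ro-20-1724 for 0.5hr at room temperature. cAMP was measured by HTRF competition, 1hr.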
Sequence of Beta-2 adrenergic receptor (Homo sapiens) (P07550 whole entry, looked up): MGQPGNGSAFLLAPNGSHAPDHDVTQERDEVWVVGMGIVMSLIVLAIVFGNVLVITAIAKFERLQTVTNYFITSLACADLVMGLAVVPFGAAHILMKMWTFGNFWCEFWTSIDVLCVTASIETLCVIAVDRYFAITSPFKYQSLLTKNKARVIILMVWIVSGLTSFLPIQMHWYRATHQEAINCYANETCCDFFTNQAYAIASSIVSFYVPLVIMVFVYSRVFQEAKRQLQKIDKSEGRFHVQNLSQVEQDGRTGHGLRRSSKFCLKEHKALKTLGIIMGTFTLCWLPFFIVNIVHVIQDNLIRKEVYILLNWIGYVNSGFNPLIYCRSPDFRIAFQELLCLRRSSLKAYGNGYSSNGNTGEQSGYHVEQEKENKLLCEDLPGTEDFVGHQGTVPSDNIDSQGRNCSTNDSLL

Sequence of KiSS-1 receptor (Homo sapiens) (Q969F8 whole entry, looked up): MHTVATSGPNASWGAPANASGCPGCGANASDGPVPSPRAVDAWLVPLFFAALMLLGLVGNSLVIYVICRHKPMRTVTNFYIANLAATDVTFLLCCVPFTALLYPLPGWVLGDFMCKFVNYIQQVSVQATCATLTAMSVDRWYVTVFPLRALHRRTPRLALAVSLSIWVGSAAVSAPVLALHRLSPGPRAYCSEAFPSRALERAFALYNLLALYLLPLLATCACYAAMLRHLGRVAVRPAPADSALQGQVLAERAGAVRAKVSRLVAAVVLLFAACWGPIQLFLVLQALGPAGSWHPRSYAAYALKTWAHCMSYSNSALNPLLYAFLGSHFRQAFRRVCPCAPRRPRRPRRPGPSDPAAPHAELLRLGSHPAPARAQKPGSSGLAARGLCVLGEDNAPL
Sequence of 5-hydroxytryptamine receptor 2A (Homo sapiens) (P28223 whole entry, looked up): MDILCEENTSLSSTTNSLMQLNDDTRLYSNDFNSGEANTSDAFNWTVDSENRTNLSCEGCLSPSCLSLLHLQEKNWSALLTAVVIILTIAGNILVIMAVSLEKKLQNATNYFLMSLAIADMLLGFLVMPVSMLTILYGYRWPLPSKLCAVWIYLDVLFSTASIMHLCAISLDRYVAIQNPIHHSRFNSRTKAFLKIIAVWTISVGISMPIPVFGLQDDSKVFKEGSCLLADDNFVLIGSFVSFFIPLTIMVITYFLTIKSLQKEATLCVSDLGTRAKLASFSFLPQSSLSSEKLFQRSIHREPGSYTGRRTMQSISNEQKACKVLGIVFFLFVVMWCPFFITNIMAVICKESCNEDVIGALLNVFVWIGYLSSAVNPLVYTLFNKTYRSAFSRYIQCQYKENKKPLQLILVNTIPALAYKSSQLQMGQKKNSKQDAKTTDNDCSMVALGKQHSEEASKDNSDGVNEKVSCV
Sequence of D(2) dopamine receptor (Homo sapiens) (P14416 whole entry, looked up): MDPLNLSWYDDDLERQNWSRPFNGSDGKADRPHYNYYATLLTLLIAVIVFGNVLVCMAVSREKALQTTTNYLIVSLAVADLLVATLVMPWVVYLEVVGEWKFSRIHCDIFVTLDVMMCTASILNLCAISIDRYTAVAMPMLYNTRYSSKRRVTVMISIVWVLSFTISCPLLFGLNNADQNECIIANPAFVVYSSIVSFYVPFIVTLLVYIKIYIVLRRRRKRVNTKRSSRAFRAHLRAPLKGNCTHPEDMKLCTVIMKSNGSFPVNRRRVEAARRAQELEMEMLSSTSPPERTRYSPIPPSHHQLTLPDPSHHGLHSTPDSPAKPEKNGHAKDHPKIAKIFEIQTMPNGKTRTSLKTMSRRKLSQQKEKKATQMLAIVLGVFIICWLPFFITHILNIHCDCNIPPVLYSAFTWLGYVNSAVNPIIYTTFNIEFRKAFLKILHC

Take `OC(c1ccc(Cl)cc1)(c1cncnc1)c1ccccc1Cl` (stereo not given): the Potency result in assay [1], in [3], in assay [4], in [5], in assay [6] and in [7] was “inactive” in each case. Further, the Potency entry in assay [8], in assay [9], in assay [10], in assay [11], in [12] and in [13] was “inactive” each time. The Potency result in assay [14], in assay [15], in [17] and in assay [18] was “inactive” throughout. Also, the Potency is 24.8 µM (active) and inactive in assay [2]; 69.8 µM (active) in [16].
As to `O=C1C(Cl)=C(Cl)C(=O)C(Cl)=C1Cl`, the Potency in assay [1] was 27.2 µM (active) and 27.3 µM (active); in [2], 4.84 µM (active) and 9.69 µM (active); in assay [7] it was 40.8 µM (active); in assay [8], “inactive and 40.8 µM (active)”. Further, the Potency entry in [3], in [4], in assay [5], in [6], in assay [9] and in [11] was “inactive” throughout. The Potency result in [12], in [13], in assay [14], in assay [15] and in assay [19] was “inactive” throughout.
Take `Cc1cccc(N)c1`: the Potency result in [1], in assay [2], in assay [3], in [4], in [5] and in assay [6] was “inactive” throughout. Further, the Potency result in assay [7], in [8], in assay [9], in assay [10], in [11] and in assay [12] was “inactive” each time. Further, the Potency result in [13], in [14], in assay [19], in assay [16] and in [17] was “inactive” each time.
In the case of `CC(C)Oc1cc(-n2nc(C(C)(C)C)oc2=O)c(Cl)cc1Cl`, the Potency entry in [1], in assay [2], in assay [3], in assay [4], in assay [5] and in assay [6] was “inactive” each time. The Potency entry in [7], in [8], in assay [9], in assay [11], in assay [12] and in assay [13] was “inactive” each time. Moreover, the Potency result in assay [15], in assay [19], in assay [16], in [20], in assay [17] and in assay [18] was “inactive” each time.
`O=[N+]([O-])c1cc([As](=O)(O)O)ccc1O`: the Potency result in [1], in [2], in assay [3], in assay [4], in assay [5] and in [6] was “inactive” throughout. In addition, the Potency result in [7], in [8], in assay [9], in [10], in assay [15] and in [19] was “inactive” throughout. Also, the Potency result in assay [16], in assay [20] and in assay [17] was “inactive” each time.
Regarding `CCCCC(CC)C(=O)Cl` (stereo not given), the Potency entry in [1], in assay [2], in assay [3], in [4], in [5] and in [6] was “inactive” throughout. Moreover, the Potency result in [7], in [8], in assay [9], in [11], in [12] and in assay [13] was “inactive” each time. Further, the Potency entry in assay [14], in [15], in [19], in assay [16], in assay [20] and in assay [17] was “inactive” throughout. The Potency result in assay [18] was “inactive”.
With `Oc1c(Cl)c(Cl)c(Cl)c(Cl)c1Cl`, the Potency in assay [1] is 30 µM (active); in assay [11], 23.2 µM (active) and inactive. Also, the Potency result in assay [2], in [3], in [4], in assay [5], in assay [6] and in assay [7] was “inactive” each time. The Potency result in assay [8], in assay [9], in assay [12], in [13], in assay [14] and in [19] was “inactive” each time. In addition, the Potency result in [16], in assay [20], in assay [17] and in assay [18] was “inactive” in each case.

The values above are taken from PubChem BioAssay (Tox21).
